From PubChem
The sample as a whole holds a higher share of hits than the screen did.
Shiga toxin inh: blocks Shiga toxin action in Vero cells. inhibition, % at 38.7 µM. AID 2315. actives 9.2% (n = 290,000). Vero cells, Shiga toxin protein synthesis inhibition reporter; in the data active = inhibition mostly above about 28%, no sharp cut-off; inactive = mostly below about 43%; note: 0% is about no effect
AmpC detergent: inhibitors of E. coli AmpC beta-lactamase with detergent | Potency, µM (doses to about 114 µM), for inactives: top-dose activity change, negative = inhibition, most hits filed as inhibitors | AID 485294 | actives 0.041% (n = 370,000) | AmpC hydrolysis of nitrocefin, absorbance 480 nm, 0.01% Triton;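 note: potency is the fitted concentration of half-maximal effect; 0% = no-compound wells and -100% = no-enzyme wells; nearly all actives have a fitted effect of over 25% in size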
Target sequence (P00811 whole entry, looked up): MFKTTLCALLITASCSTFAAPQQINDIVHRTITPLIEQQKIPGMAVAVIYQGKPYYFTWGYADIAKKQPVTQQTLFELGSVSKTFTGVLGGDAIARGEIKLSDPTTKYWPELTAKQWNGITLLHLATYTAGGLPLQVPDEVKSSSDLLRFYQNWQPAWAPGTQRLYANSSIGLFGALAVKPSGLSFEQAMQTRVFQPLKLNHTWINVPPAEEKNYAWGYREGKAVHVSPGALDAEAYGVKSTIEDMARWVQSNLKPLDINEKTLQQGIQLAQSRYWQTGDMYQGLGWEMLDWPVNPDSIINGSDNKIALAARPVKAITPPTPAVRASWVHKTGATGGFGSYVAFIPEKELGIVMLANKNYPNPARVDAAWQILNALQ
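AmpC (5.3 nM in the dispensed reagent) in 20 mM phosphate pH 7.0 with 0.01% (detergent screen) or 0.0001% Triton X-100 was preincubated with compounds for 15 min at room temperature. Nitrocefin was then added from an 800 uM solution, and hydrolysis was followed at 480 nm.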
Cycloheximide cs: affects cycloheximide protein synthesis inhibition readout, counter-screen. max response, %. cell reporter, cycloheximide protein synthesis inhibition counterscreen. actives 12% (n = 300,000); in the data active = max response mostly above about 13%, no sharp cut-off; inactive = mostly below about 14%; note: read at 38.3 µM for the half of the compounds with a filed dose; 0% is about no effect
NS1 function inh: influenza NS1 inhibition. Potency, µM (highest dose often 46.1 µM), inactives show top-dose activity, positive = more growth. actives 0.4% (n = 270,000). AID 2326; calls by dose curve; note: potency is the fitted concentration of half-maximal effect; actives are rising curves; nearly all actives have a fitted effect of over 50% in size
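S. cerevisiae expressing influenza A NS1, grown in glucose, washed, then diluted 1:100 into pH 6.0 -URA galactose medium with 23 nl compound. Growth recovery read as OD600; NS1-free strain serves as control.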
AmpC no deterg: AmpC beta-lactamase inhibition without detergent; AmpC nitrocefin hydrolysis, absorbance 480 nm, 0.0001% Triton; Potency, µM (highest dose often 57.1 µM), for inactives: at the top dose activity change, negative = inhibition, most hits filed as inhibitors; actives 0.52% (n = 330,000);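 note: potency is the fitted concentration of half-maximal effect; plate controls were no compound for no effect and no enzyme for full effect; nearly all actives have a fitted effect of over 20% in size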
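AmpC (5.3 nM in the dispensed reagent) in 20 mM phosphate pH 7.0 with 0.01% (detergent screen) or 0.0001% Triton X-100 was preincubated with compounds for 15 min at room temperature. Nitrocefin was then added from an 800 uM solution, and hydrolysis was followed at 480 nm.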
* marks the source's active call; other numbers are inactive results; ? = inconclusive; · = not tested or not shown; + = active, no number; ! = repeats disagree. Unless noted, calls come from the whole dose curve; as a rule, active = well fitted curve in the direction sought with a large enough effect; inconclusive = small, poorly fitted or top-dose-only effect, or another doubt; inactive = no such curve, though single readings can be large; an effect the other way counts as inactive or inconclusive.

SMILES	Shiga toxin inh	AmpC detergent	Cycloheximide cs	NS1 function inh	AmpC no deterg
O=C(Oc1cccnc1)c1ccc([N+](=O)[O-])cc1	-15	-2%	0	3%	-9%
COc1ccc(-c2nc(-c3ccncc3)no2)cc1	88*	3%	53*	-5%	2%
COc1cc(CNCc2ccccn2)ccc1OCc1cccc(Cl)c1	73	-17%	25*	2%	100%
COc1ccc(OC)c(C2=Nn3c(nnc3-c3ccccc3OC)SC2)c1	8	·	13	·	·
CN(C)CCCNc1ncnc2nc[nH]c12	·	·	·	3%	·
C=CCc1cccc2cc(C(=O)Nc3ccc(F)cc3)c(=O)oc12	0	-4%	11*	-7%	-18%
COc1ccc(-c2nnc3n2N=C(c2c(OC)cccc2OC)CS3)c(OC)c1	4	·	12	·	·
CC(=O)c1cccc(NC(=S)NC(=O)C(C)C)c1	12	0%	0	-4%	-11%
CC1CCc2nc(NC(=O)Cc3cccs3)sc2C1 (stereo not drawn)	94*	1%	48*	-36%	-19%
O=C(Nc1ccccn1)c1ccc([N+](=O)[O-])o1	65*	-11%	33*	-23%	-22%
O=[N+]([O-])c1ccc(Nc2ccc(F)cc2)nc1	32*	11%	15*	-15%	-27%
Nc1ccc(NC(=O)c2ccccc2)c2c1C(=O)c1ccccc1C2=O	-4	-3%	1	7%	-14%
S=C(NC1CCCC1)NN1CCOCC1	-1	?	1	·	-9%
O=C(CSc1nccn1Cc1ccccc1)NC1CCCC1	18	2%	25*	5%	13%
COc1cc(C=C2C(=O)c3ccccc3C2=O)ccc1O	78*	5%	28*	-1%	-38%
O=C(Nc1nc2ccccc2n1CCN1CCCCC1)c1ccco1	19	?	2	1%	-18%
Nc1ccc(Br)cc1-c1nc2ccccc2[nH]c1=O	75*	?	20	·	-20%
COc1ccc(Cc2nc(C(=O)Nc3ccccc3)cs2)cc1	52*	3%	39*	-94%	-19%
O=C(CCCCn1c(=O)c2ccccc2n(CC(=O)Nc2cccc(F)c2)c1=O)NCCc1ccccc1	·	20%	·	·	·
CCCC(=O)Nc1sc(C)c(-c2ccc(C(C)CC)cc2)c1C#N (stereo not drawn)	-6	-1%	-5	?	-28%
CCCCCCc1ccc(N2C[C@H](Cc3ccccc3)[C@@H](CC(=O)Nc3ccccc3)C2=O)cc1	44*	6%	17*	?	-33%
CSCCC(NC(=O)c1cccc(C)c1)C(=O)NNC(=O)c1cccs1 (stereo not drawn)	·	·	·	·	-23%
Cc1ccc(C(=O)N/N=C\c2ccc[nH]2)cn1	24	-3%	19*	-7%	-7%
CC(=O)Nc1cccc(NC(=S)Nc2cccc3ccccc23)c1	84*	0%	44*	6%	-34%
Cc1cccc(OC(C)C(=O)N2CCC(c3nc4ccccc4o3)CC2)c1C (stereo not drawn)	·	23%	·	·	·
SMILES	Shiga toxin inh	AmpC detergent	Cycloheximide cs	NS1 function inh	AmpC no deterg
O=C(Nc1nccs1)c1c(O)c2c([nH]c1=O)CCCC2	25	-5%	13*	3%	-10%
COc1ccc(NC(=S)Nc2cccc3ccccc23)cc1OC	18	-10%	30*	13%	-18%
O=C(NCCc1c[nH]c2ccccc12)C1CCC(=O)N(CCc2cccc(F)c2)C1 (stereo not drawn)	-22	?	-2	0%	51%
COC(=O)c1ccc(N2C(=O)CC(N3CCOCC3)C2=O)cc1 (stereo not drawn)	-16	?	-3	-156%	-11%
CC1(C)CC(=O)c2sc(NC(=O)CN3C(=O)CCC3=O)nc2C1	74*	?	50*	-36%	-5%
CC(C)(C)C1CCC(=NNC(=O)c2ccco2)CC1 (stereo not drawn)	175*	-2%	70*	0%	-33%
COc1cccc(C(=O)COc2ccc3ccc(=O)oc3c2)c1	-3	-2%	7	2%	-22%
Cn1cccc1C(=O)NC(=O)CSc1nc2ccccc2s1	-11	-2%	9	-6%	16µM*
Cc1cccc(OCCSc2nc3ccccc3n2CCC(=O)O)c1	-4	0%	4	8%	-13%
COc1ccc(N/N=C/c2c(C(=O)O)ccc3ccccc23)cc1	27*	0%	22*	-87%	-45%
CCN=c1sc(C(=O)NCCc2ccccc2)cc(=O)n1CC	97*	?	47*	-51%	-23%
O=C(/C=C/c1ccc(Cl)c(Cl)c1)NCc1ccco1	+	-9%	11	-37%	-20%
Cc1[nH]c2ccccc2c1N=Nc1cccc(C(=O)O)c1	108*	-4%	58*	0%	-9%
O=C(CCl)Nc1c(C(=O)Nc2ccc3c(c2)OCCO3)oc2ccccc12	84*	2%	69*	16%	-13%
CCCn1c(/C=N/Nc2nc3ccccc3[nH]2)nc2ccccc21	46*	-19%	49*	-42%	-43%
COc1ccccc1/C=C/C(=O)Nc1cccnc1Cl	51*	2%	30*	23%	-11%
Cc1ccc(-c2nc3ccccc3s2)cc1NC(=O)c1ccc2c(c1)OCO2	24	2%	6	2%	-26%
COC(=O)c1cc(Cl)c(NC(=O)C(C)C)cc1OC	-4	2%	-2	2%	-11%
O=C(COc1cc2oc(=O)c3c(c2cc1Cl)CCCC3)N1C[C@H]2C[C@@H](C1)c1cccc(=O)n1C2	14	7%	-1	-7%	9%
Cc1cc(Nc2cccc(C(F)(F)F)c2)nc2ccc(NC(=O)c3cccc(Cl)c3)cc12	·	-7%	·	·	·
O=C(C[C@@H](C(=O)O)N1CCOCC1)c1ccccc1	·	·	·	-1%	·
Cc1ccc(OCCCOc2cccc3cccnc23)cc1C	24	-2%	17*	-77%	18%
Oc1ccc(Br)cc1-c1cc(-c2ccco2)[nH]n1	42	-7%	8	-172%	-32%
CCOC(=O)c1ccc2nc3c(cc2c1)CCS3	71*	-15%	48*	-76%	-15%
Cc1cc(=O)[nH]c(SCc2nc3ccccc3s2)n1	14	1%	16*	-11%	-20%
COc1ccc(NC(=O)c2ccccc2NC(=O)c2ccco2)c(OC)c1	21	-11%	6	2%	2%
CCc1cc(S(=O)(=O)N2CCN(C(=O)c3ccco3)CC2)ccc1OC	-3	1%	-3	-1%	42%
C/C(=N\NC(=O)c1ccco1)c1ccc(-c2ccccc2)cc1	108*	-11%	23*	-23%	-25%
CN(CC(=O)Nc1ccccc1Br)C(=O)c1ccc(COc2ccccc2)cc1	11	7%	19*	-1%	17%
